Bioassay records as filed in PubChem.
ROC1-CUL1 inh = inhibitors of human ROC1-CUL1 ubiquitin ligase activity. E3 ubiquitin-protein ligase RBX1 (Homo sapiens) + Cullin-1 (Homo sapiens), P62877+Q13616. in vitro K48 di-Ub FRET, acceptor:donor ratio, 45 min. inhibition, % at 10 µM. hit rate 0.6% among 140,000. AID 1347404, 2020; in the data active = inhibition above about 25%
Target sequence (P62877 whole entry, looked up): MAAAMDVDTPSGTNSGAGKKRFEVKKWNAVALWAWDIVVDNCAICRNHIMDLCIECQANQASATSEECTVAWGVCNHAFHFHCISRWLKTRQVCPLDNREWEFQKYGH
Target sequence (Q13616 whole entry, looked up): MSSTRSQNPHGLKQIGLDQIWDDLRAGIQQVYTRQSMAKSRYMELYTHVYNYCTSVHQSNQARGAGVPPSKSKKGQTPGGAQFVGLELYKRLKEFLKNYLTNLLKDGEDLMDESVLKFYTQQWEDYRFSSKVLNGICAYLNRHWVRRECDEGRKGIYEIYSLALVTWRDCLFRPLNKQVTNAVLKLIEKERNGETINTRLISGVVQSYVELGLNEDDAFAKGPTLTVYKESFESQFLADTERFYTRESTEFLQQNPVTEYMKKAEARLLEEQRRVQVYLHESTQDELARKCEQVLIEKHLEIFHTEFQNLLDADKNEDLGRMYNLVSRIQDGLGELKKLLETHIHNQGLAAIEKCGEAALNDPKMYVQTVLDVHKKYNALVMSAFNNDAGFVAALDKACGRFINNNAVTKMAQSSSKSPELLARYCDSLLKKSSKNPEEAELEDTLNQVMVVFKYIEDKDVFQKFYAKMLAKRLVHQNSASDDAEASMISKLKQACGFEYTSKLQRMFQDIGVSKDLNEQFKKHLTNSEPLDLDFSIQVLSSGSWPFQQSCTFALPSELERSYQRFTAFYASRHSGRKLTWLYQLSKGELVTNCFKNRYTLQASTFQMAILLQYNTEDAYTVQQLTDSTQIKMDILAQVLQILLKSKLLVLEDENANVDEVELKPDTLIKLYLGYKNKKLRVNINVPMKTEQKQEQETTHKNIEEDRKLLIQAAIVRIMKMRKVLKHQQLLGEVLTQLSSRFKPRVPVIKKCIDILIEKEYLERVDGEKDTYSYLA
* = called active by the depositor. Only a selection was taken, and hits are over-represented in it overall.

SMILES | ROC1-CUL1 inh
CCOc1c(Br)cc(C(=O)O)cc1OCc1ccccc1 | 7.8
COc1cccc(C=C2C(=O)N(C)C(=O)N(C)C2=O)c1 | -4.1
CCOc1ccccc1C1C2=C(CCCC2=O)OC(=N)C1C#N (stereo not given) | 3.1
Clc1ccc(CNc2ccc(N3CCN(Cc4ccccc4)CC3)cc2)cc1 | 2.2
OC1c2ccccc2CCc2sccc21 (stereo not given) | -2.5
COCc1cn(CC2CCN(C(=O)NCc3ccccc3F)CC2)nn1 | -7.8
C(=C\c1cccnc1)/c1ccc(/C=C/c2cccnc2)cc1 | -0.4
Cc1cc(C)n2c(c1)cc(=O)c1ccccc12 | -0.8
C[n+]1cccc2c3cccnc3[nH]c21 | 4.9
COc1ccc(CSCC(=O)Nc2ccc(S(=O)(=O)N3CCCC3)cc2)cc1 | 2.5
COc1cc(CN([C@H]2CCCCNC2=O)S(=O)(=O)c2cccc3cccnc23)cc(OC)c1OCCc1ccsc1 | -2.2
CCOC(=O)c1c(C)sc(-c2c(-c3ccc4c(c3)OCCO4)[nH]c3c2c(=O)[nH]c(=O)n3C)c1O | 30.5*
CCOC(=O)c1sc(NC(=S)NC(=O)C(C)(C)C)c(C(=O)OCC)c1C | -0.6
CC1=Nc2ccccc2C1=Cc1c(N)n2c(-c3ccc(F)cc3)csc2nc1=O | 9.4
CSc1ccc(-c2cc(C(=O)O)c3cc(Br)ccc3n2)cc1 | -3.3
O=S(Cc1ccccc1Cl)c1nc(Cl)ns1 (stereo not given) | 29.7*
COc1ccc(C(=O)/C(C#N)=N/Nc2ccccc2Cl)cc1 | -3.0
CC(=O)c1ccc(NC(=O)/C=C/c2ccc(C)o2)cc1 | 7.1
COc1cccc(C=Nc2ccc(C(N)=O)cc2)c1O | 3.0
CC1(C)OC(=O)C(C=NCc2ccccc2)C(=O)O1 | -1.0
O=C1NN(c2ccc(Cl)c(Cl)c2)C(=O)/C1=C/c1ccccc1 | 21.4
Nc1c(C(=O)c2ccccc2)sc2nc(-c3ccccc3)ccc12 | -2.8
CCOc1cc(/C=C2\C(=O)NN(c3ccccc3)C2=O)cc(Cl)c1OCc1cccc(C)c1 | 37.9*
CCc1nc2sc3c(c2c(=S)[nH]1)CCC3 | 5.0
O=C1/C(=C/c2ccc([N+](=O)[O-])o2)SC(=Nc2ccccc2)N1c1ccccc1 | 2.4
SMILES | ROC1-CUL1 inh
CN=C1CC=CC=C(C(=O)/C=C/c2ccc(C)cc2C)C1=O | 103.0*
O=C1NN(c2ccc(I)cc2)C(=O)/C1=C\c1ccccc1 | 2.6
Cc1ccc(-c2ccc(/C=C3/SC(N4CCOCC4)=NC3=O)o2)c(Br)c1 | 2.0
O=C1CC(O)(C(F)(F)F)Oc2c1ccc1ccccc21 (stereo not given) | -1.3
Cc1ccc(N2NC(=O)/C(=C/c3ccc(F)cc3)C2=O)cc1Cl | 50.5*
CSC1=N/C(=C\c2ccc(OC3CCCC3)cc2)C(=O)S1 | 4.8
CC(C)CN1C(=O)C(Cc2ccc(-c3cccc(C(=O)O)c3)o2)=NC1=S | 28.2*
CCn1cc(CN2CCC(C3(C)NC(=O)N(Cc4cccc(OC)c4OC)C3=O)CC2)c(C)n1 (stereo not given) | 5.4
O=[N+]([O-])c1cc(-c2ccncn2)sc1[N+](=O)[O-] | 40.7*
COc1cc(C2C(C(=O)c3cc4ccccc4o3)C(=O)C(=O)N2c2nnc(C)s2)ccc1OCc1ccccc1 (stereo not given) | 64.6*
CCn1c(SCC(=O)Nc2ccc(OC)cc2)nc2sc(C)c(C)c2c1=O | -12.2
CN=C1CC=CC=C(C(=O)/C=C/c2ccccc2)C1=O | 84.2*
O=C(N/N=C/c1cccc(Cl)c1Cl)c1ccc(O)c(O)c1 | 54.8*
C=CCN1C(=O)/C(=C/c2ccc(Cl)cc2Cl)NC1=S | 2.3
CCc1cccc2c1=NC(=O)C=2c1sc(Nc2cccc(Cl)c2)nc1O | -6.7
O=C(N/N=C/c1ccc(Cl)s1)C(Cc1cccs1)=NC(=O)c1ccccc1 | 3.7
Cc1nc(C2CCNCC2)cc(N2CCN(c3ncccc3C#N)CC2)n1 | 5.5
C=CCc1c(C)nc(N2CCN(c3ccc(F)cc3)CC2)[nH]c1=O | 7.0
CC12CCC(C(=O)Nc3cc(C(F)(F)F)ccc3Cl)(OC1=O)C2(C)C (stereo not given) | -8.8
CCOc1ccc(C2NC(=O)N=C(C)C2C(=O)OCC(F)(F)F)cc1 (stereo not given) | -6.4
O=C1c2ccccc2-c2c1c(O)c(O)c(-c1ccccc1)c2-c1ccccc1 | 102.1*
COc1cccc(-c2[nH]c3c(c2-c2c(-n4cccc4)n(C)c(=O)[nH]c2=O)c(=O)[nH]c(=O)n3C)c1 | 3.0
CC1CN(Cc2cccs2)Cc2cc(Cl)ccc2O1 (stereo not given) | 7.7
COc1cc(NS(=O)(=O)c2ccc(NS(=O)(=O)c3ccccc3)cc2)nc(OC)n1 | -5.5
COC(=O)C(C)N1C(=O)S/C(=C/c2ccc(N3CCOCC3)o2)C1=O (stereo not given) | -4.7
SMILES | ROC1-CUL1 inh
CCCNC(=O)C1CC(=O)N(c2ccc(C)cc2C)C1 (stereo not given) | 4.2
CCN1CCCC1CNC(=O)CCC1CCN(C(=O)c2ccc(OC)c(F)c2)CC1 (stereo not given) | -5.9
O=c1c(-c2ccccc2)c1-c1ccccc1 | 0.4
COc1ccccc1C(=O)NCC(=O)N/N=C/c1cc([N+](=O)[O-])cc([N+](=O)[O-])c1O | 2.4
COc1cc(-c2cc(=O)n3[nH]ccc3n2)ccn1 | -2.4
O=C(O)c1ccc(-c2ccc(CC3=NC(=O)N(Cc4ccccc4F)C3=O)o2)cc1Cl | 2.6
Cc1ccc(S(=O)(=O)Nc2cc(SCC(=O)O)c(O)c3ccccc23)c(C)c1 | 4.1
Cc1ccc(C(=O)c2coc3c2C(=O)C(=O)C(Br)=C3)cc1 | 95.7*
Cc1ccccc1S(=O)(=O)NCCC(C)C | -7.2
COC(=O)C(NC(=O)c1ccco1)(Nc1nc2c(C)cccc2s1)C(F)(F)F (stereo not given) | -4.0
CCC(CC)C(=O)N1CCN(S(=O)(=O)c2ccc(F)cc2)CC1 | 6.6
COc1ccc(-n2nnnc2SCc2ccc(Cl)cc2)cc1 | -0.8
CC1=NN(c2ccccc2)C(=O)/C1=C\c1cc(C)n(C2CCCCC2)c1C | -4.8
O=C1C(Cl)=C(N2CCN(S(=O)(=O)c3ccc(F)cc3)CC2)C(=O)c2ccccc21 | 63.9*
COc1cc(C=C2C(=O)OC(c3ccccc3)OC2=O)cc(Cl)c1O (stereo not given) | 8.3
Nc1nonc1N=NN(Cc1ccc(Cl)cc1Cl)c1nonc1N | -8.2
COc1ccc2c(c1)Cc1sc(NC(=O)c3cccc(F)c3)nc1-2 | 13.2
COC(=O)C1OC(S(=O)c2ccccc2)C(OC(C)=O)C(OC(C)=O)C1OC(C)=O (stereo not given) | 10.7
CCOc1cc(C2C3=C(CC(C)(C)CC3=O)N=C(C)C2C(=O)OCc2ccccc2)cc(Br)c1O (stereo not given) | 5.0
Cc1ccccc1NC(=O)CN1C(=O)S/C(=C\c2cccn2-c2cccc(C(=O)O)c2)C1=O | 51.2*
O=C1NC(=Nc2cc(Cl)cc(Cl)c2)S/C1=C\c1ccco1 | 27.7*
Cc1cn2c(nc3c2c(=O)n(Cc2ccccc2Cl)c(=O)n3C)o1 | -3.7
CC(=O)Nc1cccc2c1C(=O)N(c1cccc(C(=O)O)c1)C2=O | -15.5
CCOc1cc(CNc2ccc(O)cc2)cc(Cl)c1OCc1ccccc1 | 10.2
CC(=O)N(C)c1ccc(NC(=S)NC(=O)CC(C)C)cc1 | 4.1
CCCCCSc1nnc2c(n1)OC(c1ccc(OCCC)cc1)N(C(C)=O)c1ccccc1-2 (stereo not given) | 4.2
CC1=NN(c2ccc(S(N)(=O)=O)cc2)C(=O)/C1=C\c1ccc(N(C)C)cc1 | 6.7
CCCCN1C(=O)/C(=C/c2ccc3c(c2)OCO3)C(=O)N(Cc2ccco2)C1=S | 101.4*
